The source of these data is paper PMC7819943, “Rice protein-binding microarrays: a tool to detect cis-acting elements near promoter regions in rice”.

Over roughly 68,000 sequences, “fluorescence intensity (a.u.)” has its median near 9,100; the highest 2% begin near 16,000. The sample as a whole holds a higher share of the highest values than the screen did.

The target of this experiment is OsWRKY34 (Oryza sativa, UniProt Q0JBA9 1-250). As to the kind of experiment: protein-binding microarray (RPBM); PBS, 2% BSA, 51.3 ng/ul salmon testes DNA, 50 uM zinc acetate, 200 nM TF, 25 C, 1 h; high values mean tight binding. Particulars: protein: recombinant; tags: N-terminal polyhistidine and DsRed monomer fusion (pET32a); label: CyDye5-dUTP incorporated in the synthesized complementary strand; 3' TTTTT single-stranded linker to array surface; dsDNA, one strand shown. In outline: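 The binding signal for each feature is its fluorescence intensity in arbitrary units. An Axon 4000B scanner was used to read a custom Agilent array that had been made double-stranded with Cy5-dUTP primer extension, blocked with 2% BSA, incubated at 25 °C for 1 h with 200 nM protein in PBS, 2% BSA, salmon testes DNA and 50 µM zinc acetate, and washed. The protein was an N-terminal polyhistidine–DsRed transcription factor fusion from E. coli BL21-CodonPlus, purified on Ni–NTA.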
OsWRKY34, sequence (Q0JBA9 entry or part of it): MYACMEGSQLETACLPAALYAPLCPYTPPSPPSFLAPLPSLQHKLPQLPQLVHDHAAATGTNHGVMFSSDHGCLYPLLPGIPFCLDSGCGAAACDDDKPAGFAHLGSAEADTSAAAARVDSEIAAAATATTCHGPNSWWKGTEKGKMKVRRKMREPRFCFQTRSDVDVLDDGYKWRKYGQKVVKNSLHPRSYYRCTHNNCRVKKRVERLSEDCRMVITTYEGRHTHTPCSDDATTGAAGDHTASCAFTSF
As to “ATCTGTTATGTTTGCCCTGTCATTGGTTCTGCTAATCAATCGGAGTCACCTAGTGCAG”, the binding signal was 9160 fluorescence intensity (a.u.).
As to “CTCCCTCCGTTTCAAAATGTTTGACACCGTTGACTTTTTACGGAGTCACCTAGTGCAG”, the binding signal was 28300 fluorescence intensity (a.u.).
On to “TCAAAATGTTTAACGCCGTTGACTTTTTAGCACATTTTTGCGGAGTCACCTAGTGCAG”, for which the binding signal is 33000 fluorescence intensity (a.u.).
“CCTCCGTTTCAAAATATTTGACACCGTTGACTTTTTAGTACGGAGTCACCTAGTGCAG”: the binding signal was 14100 fluorescence intensity (a.u.).
Take “ACGTGTCGTTGACTTTTTATCACACGTTTAGCCATTCGTCCGGAGTCACCTAGTGCAG”: the binding signal was 30200 fluorescence intensity (a.u.).
As for “TGACTTTTTATCATATGTTTGACCGTTCGTCTTATTCAAACGGAGTCACCTAGTGCAG”, the binding signal was 10900 fluorescence intensity (a.u.).
The value for “CCTGTCATGGAGGATGTTTCCTGAAGTTTCAGAGCTGTATCGGAGTCACCTAGTGCAG” was 8310 fluorescence intensity (a.u.).
“CTTCTATTTTCTTTCTGCTCTTCTCTTCTCTTGTCTACTTCGGAGTCACCTAGTGCAG”: the binding signal was 10300 fluorescence intensity (a.u.).
Then “ATAATATATAATCAAACAAAAAAATGGACTATAATCTCTCCGGAGTCACCTAGTGCAG”, with 64400 fluorescence intensity (a.u.); and “ACGTGTTTGACCATTCGTTTTATTCAAATCATTTAAGTAACGGAGTCACCTAGTGCAG”, with 9230 fluorescence intensity (a.u.).
For the sequence “CACAGCGTCCACACCCGCGCCGCCGCCGCCCTCACCCTCGCGGAGTCACCTAGTGCAG”, the binding signal was 8760 fluorescence intensity (a.u.).
On to “CACTTCACCTTTTTTGCAAGATGCTACTACTAATTACTAACGGAGTCACCTAGTGCAG”, for which the binding signal is 10400 fluorescence intensity (a.u.).
Regarding “CGCACGGTTGTTCTCGCCATGATCCTCCTTGCCGCTGTCACGGAGTCACCTAGTGCAG”, the binding signal is 8780 fluorescence intensity (a.u.).
With “TTTTCTATTTCCCACTACTTTTCGTCATTTTTCTAATATTCGGAGTCACCTAGTGCAG”, the binding signal was 18100 fluorescence intensity (a.u.).
For “TTGATTTCTCTGAGTTTGTGTTCTTGGCATCATCATCATTCGGAGTCACCTAGTGCAG”, the binding signal was 11400 fluorescence intensity (a.u.).
For the sequence “ATGTACTCCCTCCGTTTCAAAATGTTTGACACCGTTGACTCGGAGTCACCTAGTGCAG”, the binding signal is 12300 fluorescence intensity (a.u.).
On to “GACCTACGTCACCACCTTGCATGTCCCACGCGGAGCTCCACGGAGTCACCTAGTGCAG”, for which the binding signal is 9230 fluorescence intensity (a.u.).
Turning to “TTTTTTCGGTCTCGGTATCGGTCTTTTCGGTTCGATCTTACGGAGTCACCTAGTGCAG”, the binding signal was 8400 fluorescence intensity (a.u.).
Regarding “TCCTCGCGACCTTAATTTACTCCTCCAATGGCCGCCGCTGCGGAGTCACCTAGTGCAG”, the binding signal was 8600 fluorescence intensity (a.u.).
Then “GTTTCTTACCCATCTACTATGGCCTATTTAACCCTGCGCCCGGAGTCACCTAGTGCAG”, with 11000 fluorescence intensity (a.u.); and “TCCCTCCGTTTTTTAATAGATGATGCCGTTGACTTTTTCTCGGAGTCACCTAGTGCAG”, with 19300 fluorescence intensity (a.u.).
With “GAAATGAGGGGTGGGATTGGGATTGGGATTGGAAAATGAACGGAGTCACCTAGTGCAG”, the binding signal was 11800 fluorescence intensity (a.u.).
Regarding “CGAGAGATCGTTGCCCTCCGTATCCACTACTACTACACTCCGGAGTCACCTAGTGCAG”, the binding signal was 8310 fluorescence intensity (a.u.).
As to “TCCCACCCGCTGCCACCAAAACCCTCCCCGCGCCCGGTCCCGGAGTCACCTAGTGCAG”, the binding signal is 10500 fluorescence intensity (a.u.).
For the sequence “GTGGGGTGGGTGAGCGGGATGCGGGGCTTAGGCGGGGAAGCGGAGTCACCTAGTGCAG”, the binding signal is 16500 fluorescence intensity (a.u.).
As for “ATGAGTGATTGATTTCTTGTTTATAGGAGTGGGTTGTTCACGGAGTCACCTAGTGCAG”, the binding signal is 11200 fluorescence intensity (a.u.).
As for “CCTCGCTCCGTCGCTCACAACCCGTCTCCTGCTCGATCCGCGGAGTCACCTAGTGCAG”, the binding signal was 9140 fluorescence intensity (a.u.).
Consider “CTGTTTAGATCTCCTAGCAACATTTTACACTCTCTTGCATCGGAGTCACCTAGTGCAG”, for which the binding signal is 8740 fluorescence intensity (a.u.).
On to “GAGGTGGCTGGAGTGGGGTTTAGTGTTGGTTGTTAGGGATCGGAGTCACCTAGTGCAG”, for which the binding signal was 13500 fluorescence intensity (a.u.).
The value for “GGGATCTGAGGCGCGTTTCTTAATTTGCCTTCTCTTTGAGCGGAGTCACCTAGTGCAG” was 9220 fluorescence intensity (a.u.).
As to “CCTCGTTCTTCTTCTTCTCTCTCTGGTTTTACATTTTTACCGGAGTCACCTAGTGCAG”, the binding signal was 10300 fluorescence intensity (a.u.).
Take “CGGATGGTCAAACGTTGGTCAAAAAGTCAACGGCGTCATACGGAGTCACCTAGTGCAG”: the binding signal was 19600 fluorescence intensity (a.u.).
The value for “CGGGGATGGAGGTGGTGGTGAGGCTGGCGACGGCGGGCCGCGGAGTCACCTAGTGCAG” was 12100 fluorescence intensity (a.u.); that for “CCGTGGTGGTACGCGCGCGCTGCGTACGTTTTTTTTTCTTCGGAGTCACCTAGTGCAG” was 9450 fluorescence intensity (a.u.); that for “CTTCTCAAGTTCCAACCTTTGCGCTTTCTTATTATCAAAGCGGAGTCACCTAGTGCAG” was 8550 fluorescence intensity (a.u.).
Consider “ATCATCACTCCATTGCCGCTGTATTTGTTGTCATCGTTTTCGGAGTCACCTAGTGCAG”, for which the binding signal was 11200 fluorescence intensity (a.u.).
As for “TGTTGTTGCCGGAATGTGTGTGTGTGCGTGTGTGTGTGTGCGGAGTCACCTAGTGCAG”, the binding signal was 8720 fluorescence intensity (a.u.).
Take “TGGCATCATCGACCATACACTTTTGTCAATCCGTTCAGCTCGGAGTCACCTAGTGCAG”: the binding signal was 8910 fluorescence intensity (a.u.).
With “GTCTTTTGGTGGGTGGGAAATCACTTCCATTTCCCATTAGCGGAGTCACCTAGTGCAG”, the binding signal was 11300 fluorescence intensity (a.u.).
On to “GTTTTACACTATTCACGTTCAACGTTTGACCGTTCGTCTTCGGAGTCACCTAGTGCAG”, for which the binding signal is 13400 fluorescence intensity (a.u.).
Turning to “TTAACTGCAACCATAAGTTTCTGCGCCTAACTTTGATCGTCGGAGTCACCTAGTGCAG”, the binding signal is 8850 fluorescence intensity (a.u.).
The value for “TCAGCTATCATAGTCTTCTAGAATGCTCTTCTTGTCAGATCGGAGTCACCTAGTGCAG” was 8220 fluorescence intensity (a.u.); that for “CTTAATCGGTATGGGGAGAGTGTTCTTATTGTTTCATTTACGGAGTCACCTAGTGCAG” was 16800 fluorescence intensity (a.u.); that for “CCTCTATTTCATATTATACGTCGTTGACTTTTTTCTTAGTCGGAGTCACCTAGTGCAG” was 17400 fluorescence intensity (a.u.).
As to “TACCTCCATATTTTAATGTATGACGCCGTTGACTTTTTATCGGAGTCACCTAGTGCAG”, the binding signal is 28900 fluorescence intensity (a.u.).
Take “ATCTTTTTCTACTATCACTATATCATATTCTATTTTTTTTCGGAGTCACCTAGTGCAG”: the binding signal was 10500 fluorescence intensity (a.u.).
For the sequence “CTCCTGACTCCTCCTCGGTTCCTCTTCCTCTCGAGCCCTTCGGAGTCACCTAGTGCAG”, the binding signal was 9950 fluorescence intensity (a.u.).
The value for “ATCCTAAAATGTTTGACACCATTGACTTTTTTAAAAATGTCGGAGTCACCTAGTGCAG” was 8790 fluorescence intensity (a.u.).
For “TTGATACCGTTGACTTTTTAGCACATGTTTGACCATTCATCGGAGTCACCTAGTGCAG”, the binding signal is 39400 fluorescence intensity (a.u.).
Take “ATTGTCCATGATGTTCTTCCTTTTCTTTTTCGTTGTCAAACGGAGTCACCTAGTGCAG”: the binding signal is 10300 fluorescence intensity (a.u.).
Regarding “ACGTTATTTATTGTTTTAGGTTCAATCTACGAGTTTCTTTCGGAGTCACCTAGTGCAG”, the binding signal was 10700 fluorescence intensity (a.u.).
Turning to “TCGGTTTTTACTGCTTCCATCAGACGTCGGTCTGTTTTCGCGGAGTCACCTAGTGCAG”, the binding signal is 9470 fluorescence intensity (a.u.).
The value for “GCAACTGTGTTTTCAATTCTGCAAATGCTATTCTCTGTTACGGAGTCACCTAGTGCAG” was 11800 fluorescence intensity (a.u.); that for “TGCTAAAAAGTCAACGGTGTCAAACATTTCGAAACGGAGGCGGAGTCACCTAGTGCAG” was 10900 fluorescence intensity (a.u.).
